# Source: PubChem BioAssay (NCI)
# The panel holds about 83,000 compounds, 20% with a hit somewhere; the sample as a whole holds those more often.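 Percent growth is the endpoint: 0 to 100 indicates growth inhibition (40 means 60% inhibition), 0 means no net growth, and negative values indicate cell death.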 The source made the active and inactive calls. Rule for the calls: active = growth percent below 10; inactive = the rest.
# Test system: MCF7 breast
# Experiment: NCI-60 one-dose screen, 48 h (100 = growth as untreated, 0 = no growth, -100 = all killed)
# Settings: 10 µM unless noted
row,Compound,growth
1,COC(=O)c1cc(-c2cccs2)c(C#N)c(N)c1C#N,67.7% (inactive)
2,Cc1cc(Nc2nc(C(=O)Nc3ccccc3)nc3ccccc23)n[nH]1,72.1% (inactive)
3,CNC(C)=O,90.5% (inactive)
4,CN(C)c1ccc(-c2ccc(-c3ccc(C(=N)N)cn3)o2)cc1,-38.1% (active)
5,CCN1C(=O)N(CC)C2C1NN=c1s/c(=C\c3cccc(F)c3)c(=O)n12 (stereo not drawn),20% (inactive)
6,O=C(CC(O)c1ccncc1)c1ccccc1 (stereo not drawn),-24.2% (active)
7,CCN1C(=S)N(CC)C2Nn3c(s/c(=C4\C(=O)N(C)c5ccccc54)c3=O)=NC21 (stereo not drawn),29.8% (inactive)
8,O=C(Nc1ccc(Cl)cc1)c1cc(-c2ccc(F)cc2)c2sc(=O)[nH]c2n1,4.61% (active)
9,C#CCN1C(=O)/C(=c2\sc3n(c2=O)NC2C(N=3)N(CC)C(=O)N2CC)c2ccccc21 (stereo not drawn),42.2% (inactive)
10,C=C1C(=O)O[C@H]2[C@H]1CC/C(COC(=O)NCc1cc(OC)cc(OC)c1)=C\CC[C@@]1(C)O[C@@H]21,0.19% (active)
11,COc1ccc(C2CC(=O)Nc3c2c(C)nn3-c2nc3ccccc3[nH]2)cc1OC (stereo not drawn),46.4% (inactive)
12,COc1ccc(NC(=O)CSc2nc3ccccc3c(=O)n2Cc2cc(OC)c(OC)c(OC)c2)cc1,93.8% (inactive)
13,COc1cccc(NC(=O)Cn2cc3c(=O)oc4ccccc4c3n2)c1,88.1% (inactive)
14,CCCCCC(=O)OCc1ccccc1,97.4% (inactive)
15,CCCCCCCCCN1C(=O)/C(=c2\sc3n(c2=O)C2C(NN=3)N(CC)C(=O)N2CC)c2ccccc21 (stereo not drawn),27.9% (inactive)
16,Nc1c(C(=O)Nc2cccc([N+](=O)[O-])c2)sc2nc3c(cc12)C(O)CCC3 (stereo not drawn),15.2% (inactive)
17,COc1ccc(/C=c2\sc3n(c2=O)C2C(NN=3)N(C)C(=O)N2C)cc1 (stereo not drawn),22.7% (inactive)
18,CC(Br)C(O)c1cc2c(cc1Br)OCO2 (stereo not drawn),93% (inactive)
19,CC/C=C\C/C=C\C[C@H]1C/C=C2/C(=O)C=C[C@H]2C/C=C\CCC(=O)O1,20% (inactive)

row,Compound,growth
1,CCN(C(=O)c1cc2ccccc2[nH]1)[C@H]1CCC[C@@H](NCc2ccc(OC)cc2)C1,84% (inactive)
2,COc1ccc(NC(=O)/N=c2\oc3c(OC)cccc3cc2-c2cc3ccccc3[nH]2)cc1,70.1% (inactive)
3,COc1ccc(/C=N/NC(=O)Cn2c(Cc3cccc4ccccc34)nc3ccccc32)cc1,92.4% (inactive)
4,COc1cccc2cc(-c3cc4ccccc4[nH]3)/c(=N/C(=S)Nc3ccccc3)oc12,79.5% (inactive)
5,CCCCCCCCCCCCOB(OCCCCCCCCCCCC)OCCCCCCCCCCCC,97.5% (inactive)
6,COc1ccc(/C=C/C(=O)OCC(=O)NNC(=O)c2ccccc2)cc1OC,85.6% (inactive)
7,COc1ccc(NC(=S)/N=c2\oc3c(OC)cccc3cc2-c2cc3ccccc3[nH]2)cc1,81% (inactive)
8,Cc1oc2nc[nH]c(=O)c2c1C(=O)/C=C/c1ccc(Cl)cc1,15.4% (inactive)
9,COc1ccc(Cl)cc1NC(N)=S,96.2% (inactive)
10,c1ccn2nnnc2c1,93.1% (inactive)
11,O=C(/C=C/CN1CCCCC1)Nc1cc2c(Nc3ccc(F)c(Cl)c3F)ncnc2cc1OCCOC(F)F,17.6% (inactive)
12,CCN1C(=O)N(CC)C2Nn3c(s/c(=C4\C(=O)N(C5CCCC5)c5ccccc54)c3=O)=NC21 (stereo not drawn),45.7% (inactive)
13,C=CCN=C1NC(=O)/C(=C/c2cc(C(C)(C)C)c(O)c(C(C)(C)C)c2)S1,43.8% (inactive)
14,Nc1c(C(=O)Nc2ccccc2)sc2nc3c(cc12)CCCCC3,12.1% (inactive)
15,O=C1N=C(c2c(-c3[nH]c(=O)c4ccc(Br)cc4c3O)c(O)c3ccccc3c2O)C(=O)c2cc(Br)ccc21,-35.2% (active)
16,CCCCCCCC/C=C\CCCCCCCCOc1ccccc1CCOP(=O)(O)OCC[N+](C)(C)C,74.2% (inactive)
17,CC(C)C[C@H](NC(=O)[C@@H](Cc1ccccc1)n1ccc(Nc2ccccc2)cc1=O)B(O)O,21.1% (inactive)
18,COc1ccc(/C=C2\Oc3cc(OCCN4CCCC4)ccc3C2=O)c(OC)c1,85.1% (inactive)
19,Oc1ccc(N=Cc2ccccc2)cc1,84.8% (inactive)
